Reference: PubChem BioAssay AID1159580 (chemical genetic matrix, 2015)
Out of some 5,500 compounds screened, about 2,000 (36%) were called active. About 18% were inconclusive and are not listed. Rule as the data show it: active = normalized growth mostly below about 0.91 (no sharp cut-off); inconclusive = no clear call, values can overlap the other calls; inactive = mostly above about 0.92. This is one part of the list.

Assay: chemical genetic growth profiling, strain panel (AID 1159580);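 also: tested at 20 µM; growth read once vehicle control cultures reached saturation at 30 °C; 1 = growth at the plate median or of vehicle wells; lower values mean less growth of the strain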
Conditions: growth OD
[1] = S. cerevisiae deletion strains, locus YJR075W, strain HOC1, hits give low values
[2] = S. cerevisiae deletion strains, locus YNL153C, strain GIM3, hits give low values
[3] = S. cerevisiae deletion strains, locus YPL055C, strain LGE1, hits give low values
[4] = S. cerevisiae deletion strains, locus YPL241C, strain CIN2, hits give low values
[5] = S. cerevisiae deletion strains, locus YDL101C, strain DUN1, hits give low values
[6] = S. cerevisiae deletion strains, locus YHR030C, strain SLT2, hits give low values

Measured: normalized growth

COCC(=O)O[C@]1(CCN(C)CCCc2nc3ccccc3[nH]2)CCc2cc(F)ccc2[C@@H]1C(C)C
inactive: S. cerevisiae deletion strains, locus YAL040C, strain CLN3, hits give low values 1 | S. cerevisiae deletion strains, locus YCL061C, strain MRC1 (second series), hits give low values 1 | S. cerevisiae deletion strains, locus YDR363W, strain ESC2, hits give low values 1 | S. cerevisiae deletion strains, locus YER002W, strain NOP16, hits give low values 1.02 | [1] 0.967 | [2] 0.941 | S. cerevisiae deletion strains, locus YNL175C, strain NOP13, hits give low values 1.03 | S. cerevisiae deletion strains, locus YNL197C, strain WHI3, hits give low values 1.04 | S. cerevisiae deletion strains, locus YNL224C, strain SQS1, hits give low values 1.03 | S. cerevisiae deletion strains, locus YOR083W, strain WHI5 (second series), hits give low values 1.03 | [3] 0.929 | [4] 0.985

O=C(CCSc1cccs1)Nc1cccc(C(F)(F)F)c1
active: [6] 0.84 | S. cerevisiae deletion strains, locus YLR113W, strain HOG1, hits give low values 0.711 | S. cerevisiae deletion strains, locus YPL256C, strain CLN2, hits give low values 0.796
inactive: S. cerevisiae deletion strains, locus YAR019C, strain CDC15, hits give low values 0.936 | S. cerevisiae deletion strains, locus YBL105C, strain PKC1, hits give low values 0.922 | S. cerevisiae deletion strains, locus YBR135W, strain CKS1, hits give low values 0.929 | S. cerevisiae deletion strains, locus YBR136W, strain MEC1, hits give low values 0.911 | S. cerevisiae deletion strains, locus YBR160W, strain CDC28, hits give low values 0.926 | S. cerevisiae deletion strains, locus YDL017W, strain CDC7, hits give low values 0.922 | S. cerevisiae deletion strains, locus YDL028C, strain MPS1, hits give low values 0.93 | [5] 0.921 | S. cerevisiae deletion strains, locus YDL108W, strain KIN28, hits give low values 0.946 | S. cerevisiae deletion strains, locus YDL132W, strain cdc53, hits give low values 0.92 | S. cerevisiae deletion strains, locus YDL214C, strain PRR2, hits give low values 0.911 | S. cerevisiae deletion strains, locus YDR052C, strain DBF4, hits give low values 0.948 | S. cerevisiae deletion strains, locus YDR054C, strain cdc34, hits give low values 0.916 | S. cerevisiae deletion strains, locus YDR226W, strain ADK1, hits give low values 0.93 | S. cerevisiae deletion strains, locus YDR477W, strain SNF1, hits give low values 0.966 | S. cerevisiae deletion strains, locus YER123W, strain YCK3, hits give low values 0.915 | S. cerevisiae deletion strains, locus YER133W, strain GLC7, hits give low values 0.965 | S. cerevisiae deletion strains, locus YFL009W, strain cdc4, hits give low values 0.945 | S. cerevisiae deletion strains, locus YFL029C, strain CAK1, hits give low values 0.925 | S. cerevisiae deletion strains, locus YFR003C, strain YPI1, hits give low values 0.93 | S. cerevisiae deletion strains, locus YFR019W, strain FAB1, hits give low values 0.931 | S. cerevisiae deletion strains, locus YFR028C, strain CDC14, hits give low values 0.952 | S. cerevisiae deletion strains, locus YGR040W, strain KSS1, hits give low values 0.961 | S. cerevisiae deletion strains, locus YGR052W, strain FMP48, hits give low values 0.952 | S. cerevisiae deletion strains, locus YGR092W, strain DBF2, hits give low values 0.872 | S. cerevisiae deletion strains, locus YHR079C, strain IRE1, hits give low values 0.853 | S. cerevisiae deletion strains, locus YHR082C, strain KSP1, hits give low values 0.884 | S. cerevisiae deletion strains, locus YHR205W, strain SCH9, hits give low values 0.807 | S. cerevisiae deletion strains, locus YIL147C, strain SLN1, hits give low values 0.927 | S. cerevisiae deletion strains, locus YJL095W, strain BCK1, hits give low values 0.888 | S. cerevisiae deletion strains, locus YJL128C, strain PBS2, hits give low values 0.865 | S. cerevisiae deletion strains, locus YJL157C, strain FAR1, hits give low values 0.949 | S. cerevisiae deletion strains, locus YJR016C, strain ILV3, hits give low values 0.92 | S. cerevisiae deletion strains, locus YJR066W, strain TOR1 (second series), hits give low values 0.992 | S. cerevisiae deletion strains, locus YJR066W, strain TOR1, hits give low values 0.905 | S. cerevisiae deletion strains, locus YKL048C, strain ELM1, hits give low values 0.92 | S. cerevisiae deletion strains, locus YKL067W, strain YNK1, hits give low values 0.927 | S. cerevisiae deletion strains, locus YKL101W, strain HSL1, hits give low values 0.911 | S. cerevisiae deletion strains, locus YKL193C, strain SDS22, hits give low values 0.913 | S. cerevisiae deletion strains, locus YKL203C, strain TOR2, hits give low values 1.01 | S. cerevisiae deletion strains, locus YLR133W, strain CKI1, hits give low values 0.936 | S. cerevisiae deletion strains, locus YLR403W, strain SFP1, hits give low values 0.965 | S. cerevisiae deletion strains, locus YML070W, strain DAK1, hits give low values 0.891 | S. cerevisiae deletion strains, locus YMR001C, strain CDC5, hits give low values 0.924 | S. cerevisiae deletion strains, locus YMR205C, strain PFK2 (second series), hits give low values 0.913 | S. cerevisiae deletion strains, locus YMR277W, strain FCP1, hits give low values 0.919 | S. cerevisiae deletion strains, locus YNL006W, strain LST8, hits give low values 0.938 | S. cerevisiae deletion strains, locus YNL020C, strain ARK1, hits give low values 0.923 | S. cerevisiae deletion strains, locus YNL161W, strain CBK1, hits give low values 0.918 | S. cerevisiae deletion strains, locus YNL183C, strain NPR1, hits give low values 0.857 | S. cerevisiae deletion strains, locus YNL207W, strain RIO2, hits give low values 0.921 | S. cerevisiae deletion strains, locus YNL222W, strain SSU72, hits give low values 0.923 | S. cerevisiae deletion strains, locus YNL307C, strain MCK1 (second series), hits give low values 0.88 | S. cerevisiae deletion strains, locus YOL078W, strain AVO1, hits give low values 0.917 | S. cerevisiae deletion strains, locus YOL136C, strain PFK27, hits give low values 0.889 | S. cerevisiae deletion strains, locus YOR061W, strain CKA2, hits give low values 0.927 | S. cerevisiae deletion strains, locus YOR119C, strain RIO1, hits give low values 0.964 | S. cerevisiae deletion strains, locus YOR231W, strain MKK1, hits give low values 0.854 | S. cerevisiae deletion strains, locus YOR329C, strain SCD5, hits give low values 0.921 | S. cerevisiae deletion strains, locus YPL031C, strain PHO85, hits give low values 0.961 | S. cerevisiae deletion strains, locus YPL153C, strain RAD53, hits give low values 0.962 | S. cerevisiae deletion strains, locus YPL204W, strain HRR25, hits give low values 0.953 | S. cerevisiae deletion strains, locus YPL209C, strain IPL1, hits give low values 0.92 | S. cerevisiae deletion strains, locus YPR025C, strain CCL1, hits give low values 0.932 | S. cerevisiae deletion strains, locus YPR106W, strain ISR1, hits give low values 0.918 | S. cerevisiae deletion strains, locus YPR111W, strain DBF20, hits give low values 0.901 | S. cerevisiae deletion strains, strain NNK1, hits give low values 0.888 | S. cerevisiae deletion strains, strain TSCII, hits give low values 0.921

O=C(O)CCNC(=S)Nc1cccc(C(F)(F)F)c1
inactive: S. cerevisiae deletion strains, locus YAL013W, strain DEP1, hits give low values 0.998 | S. cerevisiae deletion strains, locus YBR229C, strain ROT2, hits give low values 1.01 | S. cerevisiae deletion strains, locus YCL061C, strain MRC1, hits give low values 0.99 | [5] 1.01 | S. cerevisiae deletion strains, locus YDL134C, strain PPH21, hits give low values 0.983 | S. cerevisiae deletion strains, locus YDR150W, strain NUM1, hits give low values 1.03 | S. cerevisiae deletion strains, locus YEL061C, strain CIN8, hits give low values 1.02 | S. cerevisiae deletion strains, locus YGR078C, strain PAC10, hits give low values 1.01 | S. cerevisiae deletion strains, locus YGR229C, strain SMI1, hits give low values 0.982 | [6] 0.996 | S. cerevisiae deletion strains, locus YHR087W, strain rtc3, hits give low values 1.02 | S. cerevisiae deletion strains, locus YJR043C, strain POL32, hits give low values 0.987 | [1] 0.997 | S. cerevisiae deletion strains, locus YLR039C, strain RIC1, hits give low values 0.976 | S. cerevisiae deletion strains, locus YLR058C, strain SHM2 (second series), hits give low values 0.999 | S. cerevisiae deletion strains, locus YLR085C, strain ARP6, hits give low values 0.971 | S. cerevisiae deletion strains, locus YLR262C, strain YPT6, hits give low values 0.986 | S. cerevisiae deletion strains, locus YML094W, strain GIM5, hits give low values 1.11 | S. cerevisiae deletion strains, locus YMR219W, strain ESC1, hits give low values 1 | S. cerevisiae deletion strains, locus YMR263W, strain SAP30, hits give low values 0.984 | [2] 1.01 | S. cerevisiae deletion strains, locus YNL298W, strain CLA4 (second series), hits give low values 0.985 | S. cerevisiae deletion strains, locus YNL322C, strain KRE1, hits give low values 1.01 | S. cerevisiae deletion strains, locus YNR030W, strain Alg12, hits give low values 1.03 | [3] 1.04 | [4] 0.918 | S. cerevisiae deletion strains, locus YPR135W, strain CTF4, hits give low values 1.06 | S. cerevisiae strains, strain wild type, hits give low values 0.966
